From PubChem BioAssay AID504832 (National Center for Advancing Translational Sciences (NCATS), 2011)
Hit rate of the full screen: of about 310,000 compounds, about 18,000 (5.8%) were called active. Another 22% or so got no clear call; they are omitted. Calls come from the whole dose curve; as a rule, active = well fitted inhibition curve with a large enough effect; inconclusive = small, poorly fitted or top-dose-only effect, or another doubt; inactive = no such curve, though single readings can be large or run the other way. Shown is part of a subset that was picked to be rich in actives.

test: Primary qHTS for delayed death inhibitors of the malarial parasite plastid, 48 hour incubation; conditions: P. falciparum luciferase growth in erythrocytes; series mostly up to 28.7 µM; activity change, negative = inhibition: at the top concentration
Method in brief: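 Parasite viability was followed by luminescence of a genomically integrated firefly luciferase. Cultures held 0.1% parasitemia at 2% hematocrit (final), incubated under 5% CO2 at 37 C.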
% is set by controls: 0 for no effect and ±100 for the full control effect; potency is the fitted concentration of half-maximal effect.

Row | SMILES | activity change, negative = inhibition | Potency
1 | COc1ccccc1/C=C1\SC(=O)N(CCC(=O)N(C)C2CCS(=O)(=O)C2)C1=O (stereo not given) | -8.56% (inactive) | –
2 | COc1cccc2sc(N(CCCN(C)C)C(=O)C(c3ccccc3)c3ccccc3)nc12 | – | 13.1 µM (active)
3 | Cc1ncoc1C(=O)NCCC(c1ccccc1)c1ccccc1 | 3.18% (inactive) | –
4 | CC(=O)Nc1ccc(NC(=O)C(NS(=O)(=O)c2ccc3c(c2)OCCO3)C(C)C)cc1 (stereo not given) | -15.4% (inactive) | –
5 | O=c1c2ccccc2nc(/C=C/c2ccc(F)cc2)n1-c1ccccc1O | – | 13.1 µM (active)
6 | COc1ccc(S(=O)(=O)Nc2ccccc2C(=O)N2CCCC2)cc1C | 8.32% (inactive) | –
7 | COC(=O)C1=C(C)N(C)C(C)=C(C(=O)OC)C1c1cccc(Br)c1 | – | 8.28 µM (active)
8 | O=C(Cc1cccs1)Nc1cccc(-c2nc3ccccc3[nH]2)c1 | -15% (inactive) | –
9 | COc1ccc(C2(C)ON(c3ccccc3C(F)(F)F)C2=O)cc1 (stereo not given) | – | 6.57 µM (active)
10 | O=C(Nc1cccc(OC(=O)N2CCCCC2)c1)N1CCOCC1 | – | 10.4 µM (active)
11 | O=C(Nc1cccnc1)c1cccc(S(=O)(=O)N2CCCC2)c1 | -11.3% (inactive) | –
12 | Cc1cc(C)c(CN2CCN(C(=O)Cn3ccc(NC(=O)OCc4ccccc4)nc3=O)CC2)c(C)c1 | -1.32% (inactive) | –
13 | COc1ccc(NC(=O)CN(C)CC(=O)Nc2cccc(C(F)(F)F)c2)cc1 | 245% (inactive) | –
14 | CCNS(=O)(=O)c1ccc(CCC(=O)N2CCN(c3cc(Cl)ccc3C)CC2)cc1 | 149% (inactive) | –
15 | CCCn1c(N)c(C(=O)CSc2nc3ccccc3c(=O)n2-c2ccc(OC)cc2)c(=O)[nH]c1=O | 0% (inactive) | –
16 | O=C(NCc1ccccc1Cl)C1CCN(S(=O)(=O)c2cccc3nonc23)CC1 | 5.07% (inactive) | –
17 | CCOC(=O)c1c(NC(=O)C2CCN(S(=O)(=O)c3ccc(Cl)cc3)CC2)sc2c1CCCC2 | – | 8.28 µM (active)
18 | CC(Sc1nnc(-c2ccccc2F)n1C1CC1)C(N)=O (stereo not given) | 10.9% (inactive) | –
19 | Cc1ccc(NC(=O)CN2CCc3ccccc3C2)cc1C | 8.17% (inactive) | –
20 | O=C(NCc1ccccn1)C1CCN(S(=O)(=O)c2ccc(Br)cc2)CC1 | -26.8% (inactive) | –
21 | Cc1cccc(C)c1NC(=S)N1CCCCCC1 | -4.47% (inactive) | –
22 | Cc1ccc(Nc2nnc(SCC(=O)c3cc4ccccc4o3)s2)cc1C | 67.4% (inactive) | –
23 | Cc1nn(-c2ccccc2)c(C)c1C(=O)OCC(=O)NC(=O)NC1CCCCC1 | 1.1% (inactive) | –
24 | COC(=O)C1=C(c2ccc(-c3ccccc3)c(F)c2)C[C@@H]2CC[C@H]1N2C(=O)NCc1ccc(F)cc1 | – | 13.1 µM (active)
25 | CCC1Oc2ccccc2N(CC(=O)NCCCN2CCN(CC)CC2)C1=O (stereo not given) | 27% (inactive) | –
26 | O=S(=O)(NC1CCCCC1N1CCCCC1)c1ccc(Cl)cc1 (stereo not given) | 16.4% (inactive) | –
27 | COc1cccc(NC(=O)CSc2nnc(-c3cccnc3)o2)c1 | 27.1% (inactive) | –

Row | SMILES | activity change, negative = inhibition | Potency
28 | O=C(Nc1ncccc1O)c1ccc(S(=O)(=O)N2CCCCCC2)cc1 | – | 4.15 µM (active)
29 | O=C(CN1CCN(S(=O)(=O)c2ccc(F)cc2)CC1)NC1CC1 | 9.53% (inactive) | –
30 | Cc1ccc(-c2nnc(Nc3ccc(C(=O)N(C)C)cc3)c3ccccc23)cc1S(N)(=O)=O | – | 9.28 µM (active)
31 | COc1ccccc1N1CCN(Cc2cc(OC)c3c(c2)OCO3)CC1 | 55% (inactive) | –
32 | COc1ccc(CNC(=O)C(c2ccc(O)cc2)N(Cc2ccco2)C(=O)c2snc(C(N)=O)c2N)cc1 (stereo not given) | – | 13.1 µM (active)
33 | Cc1ccc(C)c(NC(=S)NCC(c2cccnc2)N2CCOCC2)c1 (stereo not given) | 18.8% (inactive) | –
34 | CC1=CC(=Cc2sc3ccccc3[n+]2C)C=C(C)O1 | – | 0.928 µM (active)
35 | CS(=O)(=O)N(CC(=O)N1CCOCC1)c1cccc(Cl)c1Cl | 0.916% (inactive) | –
36 | COc1ccc(N2CCN(c3ccc([N+](=O)[O-])cc3Cl)CC2)cc1 | 5.17% (inactive) | –
37 | CC(C)(C)NC(=O)NC(=O)COC(=O)C1c2ccccc2Oc2ccccc21 | 2.8% (inactive) | –
38 | C#CCOCCOCCOCCNc1nc(N2CCN(C(=O)CCCCCCCCCCNC(=O)[C@H](CCCCN)n3cc(C)nn3)CC2)nc(N2CCN(C(=O)CCCCCCCCCCNC(=O)[C@H](CO)n3cc(CCCSC)nn3)CC2)n1 | – | 0.586 µM (active)
39 | OCC1(Cc2ccccc2C(F)(F)F)CCN(Cc2cccc3cnccc23)CC1 | – | 11.7 µM (active)
40 | COc1cc(/C=C/C(=O)N2c3ccccc3Sc3ccc(C(F)(F)F)cc32)cc(OC)c1OC | -26.5% (inactive) | –
41 | COc1ccc2nc(C)cc(Nc3cccc(C(=O)O)c3)c2c1 | 30% (inactive) | –
42 | O=C(CSc1nnc(-c2cccs2)n1-c1ccccc1)N1CCN(C(=O)c2ccco2)CC1 | -13.2% (inactive) | –
43 | O=C1c2ccccc2S(=O)(=O)N1Cc1c(F)cccc1Cl | -0.656% (inactive) | –
44 | O=S(=O)(c1ccc(Cl)s1)N1CCC2(CC1)OCCO2 | 5.07% (inactive) | –
45 | Cc1cccc(NC(=O)C(C)SCc2ccccc2)c1 (stereo not given) | 16.4% (inactive) | –
46 | CCOC(=O)c1c(NC(=S)NC)sc2c1CCCC2 | – | 9.28 µM (active)
47 | CC(OC(=O)CN1C(=O)C2CCCCC2C1=O)C(=O)Nc1ncc(Cl)cc1Cl (stereo not given) | -0.453% (inactive) | –
48 | O=C(OCc1ccc([N+](=O)[O-])cc1)C1CC(=O)N(Cc2ccccc2Cl)C1 (stereo not given) | 16.3% (inactive) | –
49 | NC(=O)C1CCN(C(=O)c2ccc(F)c(S(=O)(=O)N3CCOCC3)c2)CC1 | 5% (inactive) | –
50 | Cc1nc(Cl)cc(N/N=C/c2ccccc2)n1 | 30.2% (inactive) | –
51 | CCC(=O)c1ccc(OCC(=O)Nc2ccc3nc(C)sc3c2)cc1 | 57.5% (inactive) | –
52 | CC(C)CC(=O)Nc1ccc(Cc2ccncc2)cc1 | 5.98% (inactive) | –
53 | COc1ccc(C2=NS(=O)(=O)N(C)C(C(=O)NC(C)c3ccccc3)=C2)cc1 (stereo not given) | 3.81% (inactive) | –
54 | C#CCOCCOCCOCCNc1nc(N2CCN(C(=O)[C@H](CCC(=O)O)n3cc(C(N)CO)nn3)CC2)nc(N2CCN(C(=O)[C@H](Cc3ccc(O)cc3)n3cc(C(N)[C@H](C)CC)nn3)CC2)n1 (stereo not given in full) | 35.4% (inactive) | –

Row | SMILES | activity change, negative = inhibition | Potency
55 | CCCOc1ccccc1C(=O)NCCCC(=O)O | 13.6% (inactive) | –
56 | COc1cc([N+](=O)[O-])cc([N+](=O)[O-])c1NC(=O)N1CCOCC1 | 8.08% (inactive) | –
57 | CCOC(=O)c1c(NC(=O)Cn2nc(C(F)(F)F)cc2C)sc2c1CCC2 | – | 14.7 µM (active)
58 | CN(CC(=O)Nc1ccc(Cl)cc1)CC(=O)Nc1cccc2ccccc12 | 12.5% (inactive) | –
59 | CC1CCCCN1C(=S)NCc1ccccc1 (stereo not given) | 1.1% (inactive) | –
60 | CCS(=O)(=O)Nc1ccc(C2=NN(C(C)=O)C(c3cccs3)C2)cc1 (stereo not given) | -10.4% (inactive) | –
61 | Cc1ccc(SCc2c(C(=O)N/N=C/c3cccnc3)nnn2-c2nonc2N)cc1 | 9.31% (inactive) | –
62 | COc1ccc(-c2nnc(SCC(=O)Nc3cccnc3Cl)n2C)cc1 | 8.45% (inactive) | –
63 | Cc1ccc(C(CC(=O)O)Nc2nc(N3CCCCC3)nc(N3CCCCC3)n2)cc1 (stereo not given) | 6.41% (inactive) | –
64 | COC(=O)C1=C(c2ccc(F)cc2OCc2ccccc2)C[C@@H]2CC[C@H]1N2C(=O)NCc1ccc(Cl)cc1 | – | 11.7 µM (active)
65 | COCCOC(=O)C1=C(C)Nc2nc(C)nn2C1c1ccccc1 (stereo not given) | 3.78% (inactive) | –
66 | CC(C)c1nc(SCC(=O)Nc2cccc(C(=O)O)c2)c2c3c(sc2n1)CCCC3 | 27.6% (inactive) | –
67 | COc1cc(C(CCN2CCN(c3ccccc3)CC2)c2c(OC)cc(OC)c3ccc(=O)oc23)cc(OC)c1OC (stereo not given) | – | 13.1 µM (active)
68 | CCCC(C)c1nnc(NC(=O)C2CC(=O)N(c3ccc(OCC)cc3)C2)s1 (stereo not given) | 5.54% (inactive) | –
69 | Cc1ccc2c(c1)N(CC(=O)N1CCC(C)CC1)C(=O)c1cccnc1O2 | -21.1% (inactive) | –
70 | COc1ccc(C(=O)CN2C(=O)NC3(CCc4ccccc43)C2=O)c(OC)c1 (stereo not given) | 10.4% (inactive) | –
71 | O=C(O)c1cccc2c1C(=O)N(C1CCCC1)C2 | 1.91% (inactive) | –
72 | CCN1CCN(c2nc(Nc3cc(OC)ccc3OC)nc(Nc3cc(OC)ccc3OC)n2)CC1 | – | 9.28 µM (active)
73 | Cc1ccccc1NC(=O)Cc1nc(COC(=O)c2cccnc2Cl)cs1 | -12.1% (inactive) | –
74 | Cc1c(C(=O)NCCN(C)C)oc2ccc(S(=O)(=O)N3CCCC3)cc12 | -9.73% (inactive) | –
75 | COc1ccc(N2CCN(S(=O)(=O)c3ccc4c(c3)N(C(C)=O)CCO4)CC2)cc1 | 3.93% (inactive) | –
76 | COc1cc(C2C(C(=O)c3ccc(C)o3)=C(O)C(=O)N2CCc2ccccc2)ccc1O (stereo not given) | 56.4% (inactive) | –
77 | O=C(NC(Cc1ccccc1)C(=O)N1CCCC(C(F)(F)F)C1)c1ccccc1 (stereo not given) | -0.11% (inactive) | –
78 | COC(=O)c1ccc(CSc2ccccc2C)o1 | -1.17% (inactive) | –
79 | COc1ccc(C=C(C#N)C#N)c(CSc2ccccn2)c1 | -16.3% (inactive) | –
80 | O=C(Oc1ccc2c(c1)CCC2)N1CCOCC1 | 62% (inactive) | –
81 | COc1cccc(/C=N/Nc2cc(C)nc(-c3ccccc3O)n2)c1O | – | 3.7 µM (active)

Row | SMILES | activity change, negative = inhibition | Potency
82 | CN1CCN(C(=O)c2ccccc2NC(=O)COc2ccccc2Cl)CC1 | 14.6% (inactive) | –
83 | O=C(NCc1ccccn1)Nc1ccc(F)cc1 | 52.2% (inactive) | –
84 | CCn1c(CN2C(=O)CSc3ccccc32)n[nH]c1=S | -12.7% (inactive) | –
85 | Cc1cc(C(=O)COc2ccccc2Cl)c(C)n1C1CC1 | 48.6% (inactive) | –
86 | CCN(CC)C(=O)COc1coc(CN2CCN(Cc3ccccc3)CC2)cc1=O | 3.2% (inactive) | –
87 | COc1ccc(C)cc1Nc1nc(C)nc2c1oc1ccccc12 | -27.3% (inactive) | –
88 | O=C(NC(=S)Nc1ccc(Cl)c(C(=O)O)c1)c1cncc(Br)c1 | 36% (inactive) | –
89 | CN(C(=O)Cn1nnc(-c2ccc(F)cc2)n1)C1CCS(=O)(=O)C1 (stereo not given) | -28.7% (inactive) | –
90 | CC1CCCC(C)N1C(=O)CSc1nnnn1C1CCCC1 (stereo not given) | 27.6% (inactive) | –
91 | COc1cc(C(C(=O)NC2CCCC2)N(Cc2ccccc2)C(=O)c2snc(C(N)=O)c2N)ccc1O (stereo not given) | -28.9% (inactive) | –
92 | Cc1ccc(Cl)c(OCC(=O)N2CCc3ccccc3C2)c1 | 24.2% (inactive) | –
93 | COc1ccc(NC(=O)CSc2nc3ccccc3c(=O)n2C)cc1 | – | 9.28 µM (active)
94 | CNC(=O)N1c2ccccc2C=Cc2ccccc21 | -13% (inactive) | –
95 | Cc1ccccc1CN1C[C@@H]2C[C@@H](c3cn(C)nc3-c3ccccc3)N3CCC[C@@]23C1=O | – | 6.57 µM (active)
96 | CCOC(=O)Cn1c(O)c(N=NC(=O)CNC(=O)Cc2ccccc2)c2ccccc21 | 23.2% (inactive) | –
97 | CCN(C(=O)COC(=O)CCOc1cccc(C)c1)c1c(N)n(Cc2ccccc2)c(=O)[nH]c1=O | 22.5% (inactive) | –
98 | NS(=O)(=O)c1cccc(NC(=O)CC23CC4CC(CC(Br)(C4)C2)C3)c1 | 25.6% (inactive) | –
99 | COc1cccc2sc(N(CCCN(C)C)C(=O)CCS(=O)(=O)c3ccccc3)nc12 | 22.4% (inactive) | –
100 | O=C(Nc1cccc(Cl)c1)C1CCCN(c2cnccn2)C1 (stereo not given) | 3.85% (inactive) | –
101 | C[C@H](NC(=O)c1ccccc1Cl)C(=O)OCC(=O)N1CCN(c2ccccc2)CC1 | -12.6% (inactive) | –
102 | S=C(NCCc1ccccc1)N1CCCCC1 | 316% (inactive) | –
103 | C#CCOCCOCCOCCNc1nc(N2CCN(C(=O)CCCCCCCCCCNC(=O)Cn3cc(CCCCCN)nn3)CC2)nc(N2CCN(C(=O)CCCCCCCCCCNC(=O)[C@H](CO)n3cc(CCCSC)nn3)CC2)n1 | – | 2.94 µM (active)
104 | COc1ccccc1Oc1ccc(N2CC(C(=O)OCC(=O)c3ccc(F)cc3)CC2=O)cc1 (stereo not given) | 40% (inactive) | –
105 | O=c1c2ccccc2ncn1/N=C/c1ccccc1 | 280% (inactive) | –
